Screening data deposited in PubChem BioAssay by several laboratories.
TROY NFkB inh – inhibitors of TROY-driven NF-kB signaling, primary screen, Q293 LMP1-TROYcd cells, NF-kB luciferase, uHTS | Q293 LMP1-TROYcd NF-kB luciferase reporter, 4 h | inhibition, % at 10 µM | actives 0.98% (n = 360,000);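 active = compounds whose plate-normalised and pattern-corrected inhibition of the luciferase reporter signal at the single screening dose is 50% or more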
TWEAK Fn14 block – inhibitors of TWEAK-Fn14 signaling, primary screen, luciferase reporter cells, uHTS | inhibition, % at 10 µM | TWEAK-stimulated Fn14 reporter cells, luciferase luminescence, 8 h | actives 2% (n = 360,000); in the data active = inhibition above about 50%
CF NFkB block – inhibitors of PAF-induced NF-kB signaling, primary screen, cell-based, GFP fluorescence, uHTS | inhibition, % at 5 µM | actives 0.86% (n = 360,000) | AID 588850, 2011 | KKLEB NF-kB-GFP reporter, GFP fluorescence overnight;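 active = at least 50% inhibition at 5 µM, scaled per plate between neutral and stimulator controls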;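 also: PAF is a Pseudomonas aeruginosa culture filtrate used as stimulus; plate controls were PAF-stimulated DMSO wells for no effect and unstimulated DMSO wells for full effect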
KKLEB cytotox – cytotoxicity in KKLEB CF airway cells, primary screen, cytotoxicity control for CF NF-kB inhibitor project, cell-based, uHTS, fluorescence assay plates; KKLEB CF airway cells viability, ATPlite luminescence, overnight; active compounds read low; cells stimulated with P. aeruginosa culture filtrate; activity change (cytotoxicity), % at 5 µM; actives 0.36% (n = 360,000);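 active = corrected activity change at or below -50% at 5 µM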
LGR2 inh – inhibitors of bursicon-induced LGR2 CRE-luciferase signal, primary screen, cell-based, HEK293, CRE-luciferase reporter, bursicon stimulation. Drosophila bursicon receptor LGR2 (rickets). bursicon-stimulated, 4 h. inhibition, % at 9.99 µM. actives 0.35% (n = 380,000). AID 720647, 2013;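 active = drop in luminescence signal, shown as inhibition above about 50% in the replicate tests, limit read from the data, passing the limit was not always enough; inconclusive = probably only some replicates passing the limit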;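 also: agonist challenge used bursicon conditioned medium at about half maximal strength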
EWS-Fli inh – EWS/Fli-driven NR0B1 reporter inhibitors, primary screen, A673 cells, NR0B1 luciferase, luminescence, MLPCN library; inhibition, % at 12.6 µM; actives 0.67% (n = 350,000); viability-normalised;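 active = mean inhibition of at least 50% after viability correction, with every replicate also passing that limit; inconclusive = mean reaches 50% but only one of two replicates passes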;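 also: firefly luciferase signal divided by Alamar Blue viability fluorescence both relative to DMSO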
The depositor's hits bear a star; ? = inconclusive; · = not tested or not shown. The list is not random: actives were taken first. Their share in the collection is about 2.6%.

SMILES	TROY NFkB inh	TWEAK Fn14 block	CF NFkB block	KKLEB cytotox	LGR2 inh	EWS-Fli inh
Cc1noc(C)c1S(=O)(=O)N(C)C[C@@H]1Oc2ccc(NS(=O)(=O)c3cn(C)cn3)cc2CC(=O)N([C@H](C)CO)C[C@@H]1C	·	·	·	·	-7	-12
CN1[C@@H]2Cn3c(ccc(C4=CCCC4)c3=O)[C@H]1[C@@H](C(=O)N1CCCCC1)[C@@H]2CO	·	·	·	·	3	-5
CCOC(=O)c1c(CSC(=N)N)n(-c2ccccc2)c2cc(Br)c(OC(C)=O)cc12	21	-103	16	15	63*	25
Cc1cc(C)c2cc3c(N)c(C(=O)N4CCOCC4)sc3nc2c1	-19	-3	4	7	-24	-88
Cc1ccc(-c2ccc(C3[C@H]4CNC[C@@H]3N4C(=O)Nc3ccccc3Cl)cc2)cc1 (stereo partly specified)	·	·	·	·	-13	-3
Nc1nc(CSCc2ccccc2)nc(N2CCOCC2)n1	·	61*	-1	-1	·	·
CCOn1c(=O)c(C)[n+]([O-])c2ccccc21	·	85*	-10	5	·	·
Clc1ccc(Cc2nc(-c3ccncc3)no2)cc1	5	-4	14	-4	-5	-12
C[C@@H]1CN([C@H](C)CO)C(=O)c2cc(-c3cccc(F)c3)cnc2O[C@H]1CN(C)Cc1ccccn1	·	·	·	·	8	3
CC(=O)Oc1ccc(Cn2c(C)c(C(=O)NCc3ccc4c(c3)OCCO4)sc2=O)cc1	67*	6	19	3	10	0
O=C(O)c1cccc(S(=O)(=O)Nc2ccc([N+](=O)[O-])cc2O)c1	18	-4	-2	2	3	0
C=CCN=C1NN=C(c2cc(C)n(CC=C)c2C)CS1	14	47	4	1	12	80*
c1ccc(-c2csc(N3CCCCCC3)n2)cc1	-35	-33	3	-2	·	·
O=C(c1ccc2c(c1)OCO2)N1CC(=O)N2[C@H](CO)[C@H](c3ccc(C#CCC4CCCC4)cc3)[C@H]2C1	·	·	·	·	-11	0
Cc1ccc2nc(-c3ccc(NC(=O)COC(=O)c4ccco4)cc3)sc2c1	7	52*	-18	-31	66*	·
Cc1cccc(-c2nnc(-c3ccc4ccccc4c3)o2)c1	23	55*	-19	-4	52*	-21
C[C@H](CO)N1C[C@H](C)[C@H](CN(C)S(=O)(=O)c2ccccc2)Oc2ccc(NC(=O)Nc3ccc(C(F)(F)F)cc3)cc2CC1=O	·	·	·	·	10	61*
CN(C)CC(=O)N[C@H]1CC[C@@H](CCn2cc(C3CCCC3)nn2)O[C@@H]1CO	·	·	·	·	14	9
CCOc1ccc(S(=O)(=O)N2CCCCC2)cc1NC(=O)Cc1ccccc1	51*	30	13	3	10	8
O=C(Cc1cccnc1)N1CC2(C1)[C@H](c1ccccc1)[C@H](CO)N2C(=O)C1CC1	·	·	·	·	6	4
COc1ccc(/C=N/NC(=S)Nc2cccc(C(=O)O)c2)cc1OC	19	76*	-11	5	82*	15
CCCCOc1ccc(CSC(CC(=O)O)C(=O)O)cc1 (stereo unspecified)	·	70*	6	8	·	·
O=C(c1cc(-c2ccc(Cl)c(Cl)c2)on1)N1CCCCCC1	-27	-19	-17	7	-25	-74
COC(=O)c1nn(-c2nc(-c3cccc(OC)c3)cc(C(F)(F)F)n2)cc1[N+](=O)[O-]	58*	-23	-44	6	14	1
C[C@@H]1CCCCO[C@@H](CN(C)C(=O)CCC(F)(F)F)[C@@H](C)CN([C@@H](C)CO)C(=O)c2cc(NC(=O)Nc3ccccc3)ccc2O1	·	·	·	·	5	-4
N#Cc1cc(-c2ccccc2)nc(Oc2ccccc2)n1	48	61*	14	2	21	-6
